Measured values published in PubChem BioAssay AID547 (Emory University Molecular Libraries Screening Center, 2006).
About 10 (0.8%) of roughly 1,300 compounds were called active. No rule for the calls is given here. What follows is part of a selection rich in actives, with near analogues and random picks from the rest.

The compounds below were run against Chaperone protein DnaK (Escherichia coli (strain K12)) (UniProt P0A6Y8) (assay: E. coli DnaK chaperone inhibitors, primary screen, luminescence, E. coli K12 (AID 547;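 also: tested at 10 µM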)). Conditions: DnaK chaperone assay, luminescence read-out; stronger effect = lower value.

Row | Compound | luminescence
1 | c1ccc(-c2ccccn2)nc1 | 2.6e+06 cps (inactive)
2 | CCCCS(=N)(=O)CCC(N)C(=O)O (stereo unspecified) | 1.9e+06 cps (inactive)
3 | CN1CCc2cc(NC(=O)Nc3cccnc3)ccc21 | 2.6e+06 cps (inactive)
4 | CCCCCCCCCCCCCCCCCC(=O)OC(CC(=O)O)C[N+](C)(C)C (stereo unspecified) | 2.5e+06 cps (inactive)
5 | O=C1NC(O)=NC1(c1ccccc1)c1ccccc1 | 2.6e+06 cps (inactive)
6 | COc1ccccc1N1CCN(CCN2C(=O)CC3(CCCC3)CC2=O)CC1 | 3.1e+06 cps (inactive)
7 | COCc1nc2c([nH]1)c(=O)n(C)c(=O)n2CC(C)C | 2.7e+06 cps (inactive)
8 | CN(C)CCC(c1ccc(Cl)cc1)c1ccccn1 (stereo unspecified) | 2.6e+06 cps (inactive)
9 | C=CCc1ccccc1OCC(O)CNC(C)C (stereo unspecified) | 2.8e+06 cps (inactive)
10 | C#C[C@]1(O)CC[C@H]2[C@@H]3CCC4=Cc5oncc5CC4(C)[C@H]3CCC21C (stereo partly specified) | 3e+06 cps (inactive)
11 | CCn1c(=O)[nH]c2cc(Cl)c(Cl)cc21 | 3.1e+06 cps (inactive)
12 | CCCCCCCCCCC/C=C\C(C)(C)/C=C\CCCC(=O)O | 2.3e+06 cps (inactive)
13 | CC(C)OC(=O)C(C)(C)Oc1ccc(C(=O)c2ccc(Cl)cc2)cc1 | 2.9e+06 cps (inactive)
14 | CCOC(=O)C12CC1/C(=N/O)c1ccccc1O2 (stereo unspecified) | 2.4e+06 cps (inactive)
15 | O=C(O)c1cc2cc(F)ccc2[nH]1 | 2.1e+06 cps (inactive)
16 | CC(C)(C)NCC(O)COc1nsnc1N1CCOCC1 (stereo unspecified) | 2.3e+06 cps (inactive)
17 | N#CC(Cc1ccc(O)c(O)c1)C(=O)N1CCc2ccccc21 (stereo unspecified) | 2.2e+06 cps (inactive)
18 | CC(=O)O[C@H]1CC2(C)[C@@H](C[C@@H](O)[C@H]3[C@@]4(C)CC[C@@H](O)[C@@H](C)[C@@H]4CC[C@@]32C)C1=C(CCC=C(C)C)C(=O)O (stereo partly specified) | 2.8e+06 cps (inactive)
19 | N[C@@H](Cc1c[nH]c2ccccc12)C(=O)O | 2.2e+06 cps (inactive)
20 | CCCCCCCCCCCCCCCCCC(=O)NCC(COP(=O)([O-])OCC[N+](C)(C)C)OCC (stereo unspecified) | 2.8e+06 cps (inactive)
21 | O=C(O)c1cc(=O)cc(C(=O)O)[nH]1 | 2.7e+06 cps (inactive)
22 | COc1ccc(/C=C/C(=O)Nc2ccccc2C(=O)O)cc1OC | 1.6e+06 cps (active)
23 | CC1(C)C(=O)N(CCN2CCC(C(=O)c3ccc(F)cc3)CC2)c2ccccc21 | 2.6e+06 cps (inactive)

Row | Compound | luminescence
24 | NCC(O)c1ccc(O)c(O)c1 (stereo unspecified) | 2.7e+06 cps (inactive)
25 | CC(N)C1CCC(C(=O)Nc2ccncc2)CC1 (stereo unspecified) | 2.8e+06 cps (inactive)
26 | [N-]=[N+]=Nc1ccc(C(=O)CSC[C@H](NC(=O)CC[C@H](N)C(=O)O)C(=O)NCC(=O)O)cc1 | 1.6e+06 cps (active)
27 | O=C(/C=C/c1ccc(O)c(O)c1)OCCc1ccccc1 | 3e+06 cps (inactive)
28 | CCCCCCCCCCCCCCCCOCC(COCC(F)(F)F)OP(=O)(O)OCO (stereo unspecified) | 2.4e+06 cps (inactive)
29 | COc1[nH]c2ccc(F)cc2c1C(=O)OCC1CCN(CCNS(C)(=O)=O)CC1 | 3e+06 cps (inactive)
30 | NCCCCCCNS(=O)(=O)c1cccc2c(Cl)cccc12 | 2.8e+06 cps (inactive)
31 | CC1C(=O)N(C)C(=O)c2nc[nH]c21 (stereo unspecified) | 2.4e+06 cps (inactive)
32 | COc1ccc(NC(=O)/C=C/c2ccc(Cl)cc2)cc1 | 2.8e+06 cps (inactive)
33 | Cc1cc(C)c(NC(=O)C[C@H](CC(=O)O)c2cccc3ccccc23)c(C(=O)N2CCC3(CCCC3)CC2)c1 | 2.4e+06 cps (inactive)
34 | CN1CCCC1CCOC(C)(c1ccccc1)c1ccc(Cl)cc1 (stereo unspecified) | 2.5e+06 cps (inactive)
35 | COC(=O)C(N)Cc1ccc(Cl)cc1 (stereo unspecified) | 2.2e+06 cps (inactive)
36 | O=C(O)/C=C/c1cnc[nH]1 | 2.2e+06 cps (inactive)
37 | O=c1[nH]c2cc([N+](=O)[O-])c([N+](=O)[O-])cc2[nH]c1=O | 3e+06 cps (inactive)
38 | NCCCCCC(=O)O | 2.3e+06 cps (inactive)
39 | COc1cccc(-c2cc(=O)c3ccccc3o2)c1N | 2.2e+06 cps (inactive)
40 | CC1(C)CCC=[N+]1[O-] | 2.6e+06 cps (inactive)
41 | CCC(NC(C)C)C(O)c1ccc(O)c(O)c1 (stereo unspecified) | 2.2e+06 cps (inactive)
42 | NC(=O)N1c2ccccc2C=Cc2ccccc21 | 2.7e+06 cps (inactive)
43 | OCc1ccc(-c2nn(Cc3ccccc3)c3ccccc23)o1 | 2.1e+06 cps (inactive)
44 | Nc1nc(SCc2ccc([N+](=O)[O-])cc2)c2ncn([C@@H]3O[C@H](CO)[C@H](O)C3O)c2n1 (stereo partly specified) | 2.7e+06 cps (inactive)
45 | C=Cc1c(C)c2cc3[nH]c(cc4nc(cc5nc(cc1[nH]2)C(C)=C5CCC(=O)O)C(CCC(=O)O)=C4C)c(C)c3C=C | 2e+06 cps (inactive)
46 | C=CC[C@H](N)C(=O)O | 2.5e+06 cps (inactive)

Row | Compound | luminescence
47 | O=C(O)CC1CCCc2ccccc2C1O (stereo unspecified) | 2.7e+06 cps (inactive)
48 | C[C@]12CC[C@@H]3c4ccc(O)cc4CC[C@H]3[C@@H]1CC[C@@H]2O | 2.9e+06 cps (inactive)
49 | O=C(O)CNC(=O)C(CS)Cc1ccccc1 (stereo unspecified) | 2.3e+06 cps (inactive)
50 | O=C(O)/C(=C/c1c(C(=O)O)[nH]c2cc(Cl)cc(Cl)c12)c1ccccc1 | 2.5e+06 cps (inactive)
51 | CC[N+](C)(C)Cc1ccccc1Br | 2.5e+06 cps (inactive)
52 | CCOC(=O)C1=C[C@]2(CC)CCCN3CCc4c(n1c1ccccc41)[C@@H]32 | 2.3e+06 cps (inactive)
53 | Clc1ccc2c(c1)C(N1CCNCC1)=Nc1ccccc1O2 | 3.1e+06 cps (inactive)
54 | CC(C)(C)NCC(O)c1cc(O)cc(O)c1 (stereo unspecified) | 2.3e+06 cps (inactive)
55 | CC(=O)N[C@@H](Cc1c[nH]c2ccccc12)C(=O)OCc1cc(C(F)(F)F)cc(C(F)(F)F)c1 | 2.8e+06 cps (inactive)
56 | N#Cc1cc2nc(O)c(O)nc2cc1[N+](=O)[O-] | 2.8e+06 cps (inactive)
57 | CCCCCCCCCC[Si](C)(C)CCC(=O)NC(Cc1ccc(C)cc1)c1ccccc1 (stereo unspecified) | 2.8e+06 cps (inactive)
58 | CCN(CC)C(C)C(=O)N1c2ccccc2Sc2ccccc21 (stereo unspecified) | 2.4e+06 cps (inactive)
59 | COc1cc2c(cc1OC)-c1cc(=Nc3c(C)cc(C)cc3C)n(C)c(=O)n1CC2 | 2.5e+06 cps (inactive)
60 | N#C/C(=C\c1c[nH]c2ccccc12)C(=O)c1ccc(O)c(O)c1 | 2.2e+06 cps (inactive)
61 | NCC(O)C1CCCCCCC1 (stereo unspecified) | 2.9e+06 cps (inactive)
62 | N[C@@H](Cc1cnc[nH]1)C(=O)O | 2.9e+06 cps (inactive)
63 | CC(C)NCC(O)c1ccc(NS(C)(=O)=O)cc1 (stereo unspecified) | 2.3e+06 cps (inactive)
64 | CCCCCCCCCCCCCCCC(=O)NCC(COP(=O)([O-])OCC[N+](C)(C)C)OCC (stereo unspecified) | 1.9e+06 cps (active)
65 | Cn1c(=O)[nH]c2ncn(C)c2c1=O | 2.8e+06 cps (inactive)
66 | CCN(CC)CCCC(C)Nc1c2ccc(Cl)cc2nc2ccc(OC)cc12 (stereo unspecified) | 2.3e+06 cps (inactive)
67 | CN1Cc2c(N)cccc2C(c2ccccc2)C1 (stereo unspecified) | 2.2e+06 cps (inactive)
68 | CCCCCCCCCCCCCCCCCCOC[C@H](COP(=O)([O-])OCC[N+](C)(C)C)OC | 2.6e+06 cps (inactive)
69 | CN=c1nc(-c2ccccc2)n(-c2ccccc2)s1 | 2.4e+06 cps (inactive)

Row | Compound | luminescence
70 | O=C(O)C1=CCCNC1 | 2.8e+06 cps (inactive)
71 | O=S(=O)(NCCNC/C=C/c1ccc(Br)cc1)c1cccc2cnccc12 | 2.4e+06 cps (inactive)
72 | OCCN1CCN(CCCN2c3ccccc3Sc3ccc(C(F)(F)F)cc32)CC1 | 2.6e+06 cps (inactive)
73 | CCCCOC(=O)NS(=O)(=O)c1sc(CC(C)C)cc1-c1ccc(Cn2c(CC)nc3c(C)cc(C)nc32)cc1 | 2.5e+06 cps (inactive)
74 | NC12CC3CC(CC(C3)C1)C2 | 2.3e+06 cps (inactive)
75 | O=C(O)c1cc([N+](=O)[O-])ccc1NCCCc1ccccc1 | 2.6e+06 cps (inactive)
76 | COc1ccccc1N1CCN(CCCCNC(=O)c2ccc3ccccc3c2)CC1 | 2.7e+06 cps (inactive)
77 | Oc1cc(O)c2c(c1)O[C@H](c1ccc(O)c(O)c1)[C@@H](O)C2 | 2.8e+06 cps (inactive)
78 | N[C@@H](CCC(=O)N[C@H](CSN=O)C(=O)NCC(=O)O)C(=O)O | 2.5e+06 cps (inactive)
79 | C=C[C@H]1CN2CCC1C[C@@H]2[C@@H](O)c1ccnc2ccc(OC)cc12 (stereo partly specified) | 2.3e+06 cps (inactive)
80 | Cn1c(=O)c2c(nc(/C=C/c3cccc(Cl)c3)n2C)n(C)c1=O | 2.6e+06 cps (inactive)
81 | NCCc1cnc[nH]1 | 3.3e+06 cps (inactive)
82 | COc1ccccc1N1CCN(CCCCNS(=O)(=O)c2cccc3c(N(C)C)cccc23)CC1 | 2.1e+06 cps (inactive)
83 | O=c1n(CCCN2CCN(c3cccc(Cl)c3)CC2)nc2ccccn12 | 2.5e+06 cps (inactive)
84 | O=C1C2C=CC=CC2=NC(=S)N1CCN1CCC(=C(c2ccc(F)cc2)c2ccc(F)cc2)CC1 (stereo unspecified) | 2.9e+06 cps (inactive)
85 | Nc1c(S(=O)(=O)O)cc(Nc2ccc(Nc3nc(Cl)nc(Nc4ccc(S(=O)(=O)O)cc4)n3)c(S(=O)(=O)O)c2)c2c1C(=O)c1ccccc1C2=O | 1.6e+06 cps (active)
86 | O=C(c1ccccc1)c1ccc2n1CCC2C(=O)O (stereo unspecified) | 2.9e+06 cps (inactive)
87 | O=c1cc(-c2ccccc2)[nH]c2nc(Cl)ccc12 | 2.7e+06 cps (inactive)
88 | CCCCCCCCCCCCCCCC(=O)NCCO | 2.9e+06 cps (inactive)
89 | Fc1ccc([C@@H]2CCNC[C@H]2COc2ccc3c(c2)OCO3)cc1 | 2.9e+06 cps (inactive)
90 | CCOC(=O)Nc1ccc(NCc2ccc(F)cc2)nc1N | 2.9e+06 cps (inactive)
91 | CC(=O)N[C@H](C(=O)O)C(C)(C)SN=O | 2.5e+06 cps (inactive)
